In PubChem BioAssay:
The source made the active and inactive calls.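 How the source made its calls: active means inhibition above 50%; inactive means the rest.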

assay: HepG2 cytotoxicity, primary screen, cytotoxicity control for P. falciparum antimalarial project, cell-based, ATP luminescence (AID 2303); conditions: HepG2 viability, 24-48 h, at 10 µM, active compounds read high;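 further: 0% = DMSO wells and 100% = digitonin-killed cells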

| Structure (SMILES) | inhibition |
| --- | --- |
| O=C(/C=C/c1ccc(Cl)c(Cl)c1)NCCCCCN1CCC(c2cn[nH]c2-c2ccccc2)CC1 | 28% (inactive) |
| CCOc1cc(C)ccc1C1CCN(CCCCNC(=O)c2ccc(-c3ccc(Cl)cn3)cc2)CC1 | 19% (inactive) |
| NC(=O)c1cccc(C(=O)Nc2ccc(-c3cccc(-c4nc5ccc(C(F)(F)F)cc5[nH]4)c3)cc2)c1 | 74% (active) |
| COc1ccccc1CCNC(=O)c1cnc(N2CCN(c3ccncc3)CC2)c(Cl)c1 | 30% (inactive) |
| Cc1ccc(-n2c(Sc3ncnc4sccc34)nnc2N2CCCC2)cc1 | 0% (inactive) |
| Cc1cc(N2CCCCC2)nc2ccc(NC(=O)c3cncc(Br)c3)cc12 | -3% (inactive) |
| Cn1nc(-c2cccc(CNCCc3cccs3)c2)c2cnc(NC3CCCC3)nc21 | 8% (inactive) |
| COc1ccc2nccc([C@@H](O)CN3CCC(NCc4ccc5cccc(O)c5n4)CC3)c2c1 | 10% (inactive) |
| CCCNCc1ccc(-c2ccc(CN(CCOC)C(=O)c3nn(-c4ccccc4)nc3C)cc2)nc1 | 18% (inactive) |
| CC(CN(C)C)C(=O)Nc1cccc(-c2ccc(-c3nc4ccc(C(F)(F)F)cc4[nH]3)cc2)c1 (stereo not drawn) | 26% (inactive) |
| Cc1ccc(C)c(Sc2ccc(NC(=O)CN3CCN(C(=O)c4ccco4)CC3)cc2)c1 | 28% (inactive) |
| C=CC[C@H](NC(=O)c1ccc(NS(=O)(=O)c2ccc3nc(N)[nH]c(=O)c3c2)cc1)C(=O)OCCCC | 61% (active) |
| O=C(Nc1cccc(CN2CCN(C(=O)c3cccc(Cl)c3)CC2)c1)c1ccco1 | 7% (inactive) |
